From PubChem
Most compounds without a hit are left out; they make up all but 22% or so of the library.
CYP2C9 inh: human CYP2C9 inhibition | P11712 | CYP2C9 Supersomes, luciferin-H conversion, luminescence | inhibition, % at 5 µM | 20% of 96,000 active | AID 777;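 active means blocking of liver enzyme CYP2C9 beyond about 50% at 5 µM, limit read from the data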
Target sequence (P11712 whole entry, looked up): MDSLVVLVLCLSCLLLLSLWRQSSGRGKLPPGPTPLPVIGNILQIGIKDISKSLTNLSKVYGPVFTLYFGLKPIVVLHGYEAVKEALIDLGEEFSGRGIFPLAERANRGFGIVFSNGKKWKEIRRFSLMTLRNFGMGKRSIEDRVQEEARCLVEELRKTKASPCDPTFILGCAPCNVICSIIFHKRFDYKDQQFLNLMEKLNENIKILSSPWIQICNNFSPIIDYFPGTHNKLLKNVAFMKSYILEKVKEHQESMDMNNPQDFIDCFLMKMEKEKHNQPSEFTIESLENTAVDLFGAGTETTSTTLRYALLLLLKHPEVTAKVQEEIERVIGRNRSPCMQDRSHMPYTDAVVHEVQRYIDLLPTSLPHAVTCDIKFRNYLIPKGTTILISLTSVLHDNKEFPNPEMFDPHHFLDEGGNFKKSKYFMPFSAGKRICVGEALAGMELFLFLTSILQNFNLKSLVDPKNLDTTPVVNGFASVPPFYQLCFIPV
CYP2C19 inh: blocks human cytochrome P450 2C19; P33261; CYP2C19 Supersomes, luciferin-H EGE luminescence, 30 min; inhibition, % at 5 µM; 21% of 96,000 active;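 active means CYP2C19 inhibition above a set limit at 5 µM in the primary screen, cut at about 50% in these data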
CYP2C19 activ: activators of human cytochrome P450 2C19; P33261; recombinant CYP2C19, luciferin-H EGE luminescence; hits give high values; 0 = fully inhibited enzyme, 1 = untreated enzyme; activation factor at 5 µM; 96,000 tested, under 10 active; AID 1025;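 active means activation factor of at least 2 at 5 µM in the primary screen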
F-actin modifier: cytoskeleton assembly modification. HUVEC TNFa F-actin phalloidin imaging, high content. 0.18% of 91,000 active. inhibition, % at 2 µM. AID 836;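 active means inhibition above the batch mean plus 3 SD and confirmed as a hit by visual image inspection, cut at about 30% in these data, passing the limit was not always enough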
E-sel TNF inh: TNF alpha driven E-selectin expression inhibition. HUVEC TNFa-induced E-selectin immunofluorescence, high content. inhibition, % at 2 µM. 0.71% of 120,000 active;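 active means inhibition above the batch mean plus 3 SD, and confirmed as a hit on visual image review, cut at about 43% in these data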
CYP2C9 act: CYP2C9 (human) activation. P11712. 1.4% of 96,000 active. AID 1024. recombinant CYP2C9, luciferin-H conversion, luminescence; hits give high values; factor 1 = untreated enzyme, 0 = blocked. activation factor at 5 µM;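 active means activation factor of 2 or more for CYP2C9 at a 5 µM dose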
Large screens that a line does not name were inactive.

COC(=O)c1c(NC(=O)C2CC=CCC2C(=O)O)sc(C)c1C (stereo not given)	CYP2C9 inh 71.2
CCCn1c(NCc2cc(C)ccc2O)nc2ccccc21	CYP2C19 inh 53
NC(=O)c1ccccc1NC(=O)CCCN1C(=O)CCC1=O	none
O=C(CCC1CCCN(C(=O)c2cncs2)C1)NCc1ccc(F)c(F)c1 (stereo not given)	none (no result: CYP2C9 inh, CYP2C19 inh, CYP2C19 activ, F-actin modifier, CYP2C9 act)
Cc1cccn2c(=O)c(/C=C(\C#N)C(=O)NCc3ccco3)c(N3CCC(C(N)=O)CC3)nc12	none (no result: CYP2C9 inh, CYP2C19 inh, CYP2C19 activ, F-actin modifier, CYP2C9 act)
COc1ccc(N=C2SC(CC(=O)Nc3cccc(Cl)c3)C(=O)N2Cc2ccco2)cc1 (stereo not given)	none (no result: CYP2C9 inh, CYP2C19 inh, CYP2C19 activ, F-actin modifier, CYP2C9 act)
O=C1c2oc3ccccc3c(=O)c2C(c2cccc(F)c2)N1CCCO (stereo not given)	CYP2C19 inh 50, F-actin modifier 67
COc1cccc(OC)c1C(=O)N1CCN=C1SCc1cccnc1	none (no result: E-sel TNF inh)
Cc1cc(S(=O)(=O)NCC(C)C)ccc1OCC(=O)NCC1CCCO1 (stereo not given)	none (no result: CYP2C9 inh, CYP2C19 inh, CYP2C19 activ, F-actin modifier, CYP2C9 act)
Cc1ccc(S(=O)(=O)N2CCN(S(=O)(=O)N3CCCCC3)CC2)cc1	none
Cc1ccc2nc(/C(C#N)=C\c3cc(C)n(-c4cccc([N+](=O)[O-])c4)c3C)[nH]c2c1	CYP2C9 inh 84
O=C(COC(=O)COc1ccccc1)Nc1ccccc1OC(F)F	none
COc1ccc(-c2cc(C(F)(F)F)nc(SCC(=O)N3CCOCC3)n2)cc1OC	CYP2C9 inh 84.3
COCCn1c(SCc2nc(N)nc(Nc3ccccc3C)n2)nc2ccccc2c1=O	CYP2C9 inh 70.8 (no result: E-sel TNF inh)
CCC1Sc2ccccc2N(CC(=O)NCc2ccc3c(c2)OCO3)C1=O (stereo not given)	CYP2C19 inh 72, E-sel TNF inh 95 (no result: F-actin modifier)
O=C(O)c1ccc(-n2nnnc2SCc2ccccc2)cc1	none
COC(=O)c1cc(NC(=O)CN(c2ccc3c(c2)OCO3)S(C)(=O)=O)ccc1Cl	CYP2C9 inh 92.6, CYP2C19 inh 93.2
C=CCOC(=O)C1=C(C)NC(C)=C(C(=O)OCC=C)C1/C=C/c1ccccc1	none (no result: CYP2C9 inh, CYP2C19 inh, CYP2C19 activ, CYP2C9 act)
COc1ccc(CCNc2ncnc3c2oc2ccccc23)cc1OC	CYP2C19 inh 57
COc1ccccc1CC(=O)N1CCN(c2cccc(C(F)(F)F)c2)CC1	CYP2C19 inh 72, CYP2C9 act 2 (no result: E-sel TNF inh)
N=c1ccn(Cc2cccc(Cl)c2)cc1	none
O=C(CCCOc1ccccc1)NCC1CCCO1 (stereo not given)	none (no result: E-sel TNF inh)
CCc1nc(Nc2ccncc2)c2oc3ccccc3c2n1	none
CCCc1cc(=O)[nH]c(SCc2cc(Cl)ccc2OC(F)F)n1	CYP2C9 inh 60 (no result: E-sel TNF inh)
Cn1c(=O)n(C)c2cc([N+](=O)[O-])c(N3CCN(S(=O)(=O)c4ccc5ccccc5c4)CC3)cc21	CYP2C19 inh 73
Cc1nnc2sc(-c3ccc(NC(=O)c4ccc(-c5ccc(Br)cc5)o4)cc3)nn12	none (no result: CYP2C9 inh, CYP2C19 inh, CYP2C19 activ, CYP2C9 act)
OCCN(Cc1ccccc1)Cc1ccccc1O	none (no result: CYP2C9 inh, CYP2C19 inh, CYP2C19 activ, F-actin modifier, CYP2C9 act)
O=C1c2ccccc2NC(c2ccc(O)cc2)N1/N=C/c1ccc(O)cc1 (stereo not given)	none (no result: CYP2C9 inh, CYP2C19 inh, CYP2C19 activ, F-actin modifier, CYP2C9 act)
Oc1ccc(CNCC2COc3ccccc3O2)cc1 (stereo not given)	CYP2C19 inh 56
CCOC(=O)N1CCC(NC(=O)C(NC(=O)C2CCC(C)CC2)C(C)CC)CC1 (stereo not given)	CYP2C19 inh 53
Cc1nn(-c2ccccc2)c2c1C(c1c(C)[nH]c(C#N)c1C)C(C#N)=C(N)O2 (stereo not given)	CYP2C9 inh 87, CYP2C19 inh 74
N#CC(C#N)=C/C(C#N)=C(/N)N1CCN(c2ccc(Cl)cc2)CC1	E-sel TNF inh 97
Nc1c(C(=O)OCC2CCCO2)c2nc3ccccc3nc2n1-c1ccc2c(c1)OCCO2 (stereo not given)	CYP2C9 inh 59, CYP2C19 inh 54
O=C(NNS(=O)(=O)c1ccc(Cl)cc1)c1cnn(-c2ccccc2)c1-n1cccc1	CYP2C9 inh 63.7
CCOC(=O)CSc1ccc(S(=O)(=O)N(C)C2CCCCC2)cc1[N+](=O)[O-]	CYP2C9 inh 88, CYP2C19 inh 64
COC(=O)c1ccc(NC(=O)C2CC(=O)N(c3ccc(C)cc3)C2)cc1 (stereo not given)	none (no result: CYP2C9 inh, CYP2C19 inh, CYP2C19 activ, CYP2C9 act)
O=C(NCc1ccccc1)NC(=O)c1ccncc1	CYP2C9 inh 82.0, CYP2C19 inh 95.3
O=C(NCc1ccco1)c1ccc(S(=O)(=O)c2cccc(S(=O)(=O)N3CCOCC3)c2)cc1	CYP2C19 inh 50.6
O=C(Nc1ccccc1)c1nnn(Cc2ccccc2)c1NC(=O)C(F)(F)F	CYP2C9 inh 86, CYP2C19 inh 57
CCCc1cc(=O)[nH]c(SCc2csc(-c3ccccc3)n2)n1	none (no result: CYP2C9 inh, CYP2C19 inh, CYP2C19 activ, F-actin modifier, CYP2C9 act)
CCCn1c(SCC(=O)N2CCCc3ccccc32)nnc1-c1ccco1	CYP2C19 inh 52
CCc1nc2ccccc2n1Cc1cc(=O)n2cc(C)ccc2n1	none
COc1ccc(S(=O)(=O)NC2CCCC2)c(Cl)c1Cl	CYP2C9 inh 54.3, CYP2C19 inh 97.8
CCN(CC)C(=O)Cn1cc(S(=O)(=O)CC(=O)NCCc2ccc(OC)c(OC)c2)c2ccccc21	none (no result: CYP2C9 inh, CYP2C19 inh, CYP2C19 activ, F-actin modifier, CYP2C9 act)
CCCCCCOC(=O)Sc1nc2ccccc2o1	CYP2C9 inh 65, CYP2C19 inh 52
Cc1ccc(-c2nn(-c3ccccn3)c(=O)c3ccccc23)cc1	none (no result: CYP2C9 inh, CYP2C19 inh, CYP2C19 activ, F-actin modifier, CYP2C9 act)
COc1ccccc1CN(C(=O)CCl)C(C(=O)NC1CCCCC1)c1ccncc1 (stereo not given)	none (no result: CYP2C9 inh, CYP2C19 inh, CYP2C19 activ, F-actin modifier, CYP2C9 act)
COc1ccc(CNC(=O)Oc2ccccc2)cc1Cl	CYP2C19 inh 63, CYP2C9 act 2.4 (no result: E-sel TNF inh)
CCN(CC)S(=O)(=O)N1CCC(C(=O)NCCC2=CCCCC2)CC1	none (no result: CYP2C9 inh, CYP2C19 inh, CYP2C19 activ, F-actin modifier, CYP2C9 act)
O=C(CCn1nc(-c2ccccc2)c2ccccc2c1=O)N1CCN(c2ccccc2)CC1	CYP2C9 inh 85.1, CYP2C19 inh 90.3
Cc1cc(Br)c(Cl)cc1NC(=O)CN1C(=O)C2C3CC(c4ccccc4)C(C3)C2C1=O (stereo not given)	none (no result: CYP2C9 inh, CYP2C19 inh, CYP2C19 activ, F-actin modifier, CYP2C9 act)
Cc1cc(NCCCn2ccnc2)n2nc(C)c(-c3ccc(Cl)cc3)c2n1	CYP2C9 inh 89, CYP2C19 inh 90
O=C(c1cnn2c(C(F)F)cc(C3CC3)nc12)N1CCCC1	none
CCc1cc(/C(Cc2cscn2)=N\O)c(O)cc1O	none (no result: E-sel TNF inh)
O=C(c1ccncc1)N(Cc1ccco1)Cc1cc2ccccc2[nH]c1=O	CYP2C9 inh 93, CYP2C19 inh 99 (no result: E-sel TNF inh)
O=C(c1ccc(Cl)c([N+](=O)[O-])c1)N(Cc1cccc(Cl)c1)C1CCS(=O)(=O)C1 (stereo not given)	none (no result: CYP2C9 inh, CYP2C19 inh, CYP2C19 activ, F-actin modifier, CYP2C9 act)
O=C(NCc1ccc2c(c1)OCO2)c1cnc2ccccn2c1=O	CYP2C19 inh 66 (no result: F-actin modifier)
O=C(CC1Oc2ccccc2NC1=O)NCCc1ccccc1 (stereo not given)	none
COc1ccc(-n2nnnc2SCc2nc3ccccc3s2)cc1	CYP2C9 inh 79, CYP2C19 inh 95
CCN1CCN(c2nc3ccccc3nc2C(C#N)S(=O)(=O)c2ccc(C)cc2)CC1 (stereo not given)	none
